# From PubChem BioAssay AID720537 (National Center for Advancing Translational Sciences (NCATS), 2013)
# The campaign covered roughly 1,600 compounds. About 55 (3%) were called active. Not shown: some 10% with an inconclusive outcome. Calls come from the whole dose curve; as a rule, active = well fitted inhibition curve with a large enough effect; inconclusive = small, poorly fitted or top-dose-only effect; inactive = no such curve, though single readings can be large or run the other way. These entries were drawn from the full list. A call without a number means that no potency is given here.
# Test: qHTS for Inhibitors of TGF-b: Hit Validation in HepG2 Cells using COP promoter; note: nearly all actives have a fitted effect of over 70% in size
# Conditions: HepG2 COP-GFP TGF-b reporter, GFP fluorescence, 18 h, cells stimulated by added recombinant TGF-beta; series mostly up to 46.1 µM
# Text: TGF-b is a main component in the TGF-b signaling pathway which plays diverse roles in cellular and development pathways. TGF-b is the mediated by the transcription factors Smads. Although the Smad-dependent pathway is the primary canonical TGF-b signaling node, TGF-b1 can also activate alternative signaling pathways, including those involving MAPK (ERK, JNK and p38). This interaction may mediate or enhance Smad-dependent responses, or can exert Smad-independent effects. The complexity of this signaling cascade allows the TGF-b superfamily to perform unique, overlapping or redundant functions. We believe that targeting the TGF-beta pathway at the Smad-transcription factor level may eliminate the consequences of disrupting the entire pathway and offer specificity without affecting other signaling pathways. Smad3 is the primary transducer of TGF-b's signals and Smad3 regulates many functions attributed to TGF-b signaling. We hypothesize that Smad3 inhibitors will selectively eliminate Smad3-specific TGF-beta signals without undesired off-target effects. We aim to identify Smad3-small molecule antagonists using a quantitative high throughput screening (qHTS) approach. A high-throughput assay was developed to screen the NIH Molecular Libraries Small Molecule Repository (MLSMR). This is a cell based assay, where TGF-b is tagged with GFP. This assays tests the hits identified from the primary screen in HepG2 cells, but using a cop promoter rather than a caga promoter. True actives from the primary screen will also be active in this assay. NIH Chemical Genomics Center [NCGC] NIH Molecular Libraries Probe Centers Network [MLPCN] MLPCN Grant: MH087449 Assay Submitter (PI): Sushil Rane, National Institute of Diabetes and Kidney Diseases
# Suspensions of trypsinized HEPG2 COP-GFP cells were dispensed into white, tissue culture-treated, solid 1536-well plates at 5uL/well (1000 cells/well final concentration) in DMEM medium supplemented with 1% FBS. Plates were incubated at 37 degrees C for 2 hours, after which 23 nL of compounds or DMSO were delivered to each well using a pin tool. One uL of recombinant TGF-beta in DMEM (1% FBS) was then dispensed (500 pg/mL final concentration), and plates were incubated at 37 degrees C for 18 hours. The plates were measured on an Acumen eX3 Explorer plate reader for GFP fluorescence (ex488/em500-530). GFP values were calculated by determining the mean GFP fluorescence of individual cells, and compiling these values for each well to determine a total well GFP signal. The %Activity was determined from the corrected fluorescence values. A titration of the known TGF-B inhibitor SB431542 was included to monitor plate performance, while unstimulated HEPG2 (-TGF-B) control wells were used to normalize %Activity of identified inhibitors; unstimulated wells corresponded to 100%Activity (full inhibition), while stimulated cell controls (+DMSO) were used to normalize 0%Activity (no inhibition). Concentration-response curves were fitted to the signals arising from the resulting fluorescence. The concentration-effect curves were then classified based on curve quality (r2), response magnitude and degree of measured activity, and compounds were subsequently categorized based on their curve class.
# Potency is the fitted concentration of half-maximal effect.
row,SMILES,Potency
1,CC1CCc2c(nc3ncnn3c2Nc2ccc(OC(F)(F)F)cc2)C1 (stereo not given),inactive
2,Cc1ccc(CN2CC(N3CCC(Cc4ccccc4)CC3)CS2(=O)=O)cc1 (stereo not given),inactive
3,O=C(/C(=C/c1cccc(Cl)c1)c1nc2ccccc2[nH]1)c1ccccc1,inactive
4,Cc1ccc(C)c(S(=O)(=O)N2CCN(CC(=O)Nc3ccc([N+](=O)[O-])cc3)CC2)c1,inactive
5,COc1ccc(CNC(=O)C[C@H]2C[C@H](C(=O)N3CCOCC3)[C@@]3(CCC4CCCC4)c4[nH]c5ccc(Cl)cc5c4CCN3C2=O)cc1OC,inactive
6,OCC1OC(n2cnc3c(N4CCCC4)ncnc32)C(O)C1O (stereo not given),inactive
7,Cc1ccc(S(=O)(=O)Nc2ccc3c(c2)C(=O)N([C@H](C)CO)C[C@@H](C)[C@@H](CN(C)C(=O)Nc2cccc4ccccc24)O3)cc1,inactive
8,S=C(NCC1COc2ccccc2O1)Nc1ccc(Br)cc1 (stereo not given),inactive
9,COc1cc(NC(=O)COC(=O)c2ccc([N+](=O)[O-])s2)cc(OC)c1OC,inactive
10,O=C(Nc1ccc(Cl)cc1)Nc1nnc(/C=C/c2ccccc2)s1,inactive
11,COc1cccc2sc(N(CCCN(C)C)C(=O)CCS(=O)(=O)c3ccccc3)nc12,inactive
12,COc1ccc(CC(=O)Nc2ccccc2NC(=O)c2ccco2)cc1OC,inactive
13,c1ccc2cc3c(NCCN4CCOCC4)ccnc3cc2c1,inactive
14,O=[N+]([O-])c1ccccc1S(=O)(=O)Nc1cccc2cccnc12,inactive
15,COC(=O)N/N=C/c1cn(CCCOc2ccc(C)cc2)c2ccccc12,inactive
16,O=C(Nc1ccc(Br)cn1)c1ccc([N+](=O)[O-])o1,inactive
17,COc1ccc2nc(N3CCN(C(=O)c4ccc([N+](=O)[O-])o4)CC3)sc2c1,inactive
18,Fc1cc(F)c2nc(Nc3nc4c(F)cccc4s3)sc2c1,inactive
19,Clc1ccc(Nc2nc(-c3cccs3)cs2)nc1,inactive
20,CN(c1ccccc1)S(=O)(=O)c1ccc(C(=O)N2CCN(c3ccccc3Cl)CC2)cc1,inactive
21,CN(C)c1nc(=Nc2cccc(Cl)c2)ss1,inactive
22,Cc1cccc(-c2nc(Nc3ccc(O)cc3)c3ccccc3n2)c1,inactive
23,COc1cc(NC(=O)c2ccccc2NS(=O)(=O)c2ccc(Cl)s2)cc(OC)c1,inactive
24,COc1cncc(-c2cnc3sc(NCCc4ccccn4)nn23)c1,inactive

row,SMILES,Potency
1,COc1ccc(-c2csc(NC3OC(=O)c4ccccc43)n2)cc1 (stereo not given),inactive
2,CC(=NNC(=S)N1CCCCCC1)c1ccccn1,inactive
3,O=C(NC1=CC(=O)c2ccccc2C1=O)c1ccccc1,16.4 µM (active)
4,CCOc1ccc(NS(=O)(=O)c2ccc(C(=O)NC3CCN(Cc4ccccc4)CC3)cc2)cc1,inactive
5,COc1ccc(C(=O)c2c3ccc([N+](=O)[O-])cc3[n+]([O-])n2CCCN)cc1,inactive
6,COc1cc(CC(=O)Nc2nc(-c3ccc(F)c(F)c3)cs2)cc(OC)c1OC,inactive
7,Cc1cc(C)cc(N(CC(=O)N2CC=C(c3ccccc3)CC2)S(=O)(=O)c2c(C)noc2C)c1,inactive
8,CCC(C)N1C(=O)S/C(=C/c2ccc(Sc3nc4ccccc4[nH]3)o2)C1=O (stereo not given),inactive
9,O=C(Nc1nnc(S(=O)(=O)N2CCCCCC2)s1)c1cccc(Br)c1,inactive
10,COc1ccc(-c2onc(C)c2-c2ccc3c(c2)OCCO3)c(O)c1,inactive
11,Clc1cccc(Cc2c(-c3cccc(Cl)c3)nc3ccc(Cl)cn23)c1,inactive
12,Cn1c(=O)n(C)c2cc(S(=O)(=O)N3CCCc4ccccc43)ccc21,inactive
13,CN(C)CCNC(=O)c1ccc(Cl)c2cc3ccccc3nc12,inactive
14,COc1c(C(C)C)oc2cc3oc(=O)ccc3cc12,inactive
15,Cc1ccnc(NC(=O)C2CCN(S(=O)(=O)c3c(C)c(C)cc(C)c3C)CC2)c1,inactive
16,CN(C)C(=O)c1cccc(-c2cnc3sc(NCc4ccc5c(c4)OCO5)nn23)c1,inactive
17,CCCc1cc(-c2n[nH]c(=S)n2CC)c2ccccc2n1,inactive
18,FC(F)(F)c1ccccc1Cc1c(-c2ccccc2)nc2c3ccccc3ccn12,inactive
19,CCOC(=O)C1=C(N)N(c2ccc(C)cc2)C2=C(C(=O)CCC2)C1c1cccs1 (stereo not given),inactive
20,CN(C)c1nc(N)nc(CSc2nnnn2-c2cccc3ccccc23)n1,inactive
21,Cc1ccc(S(=O)(=O)Nc2nc3ccccc3nc2N2CCc3ccccc3C2)cc1,inactive
22,CCN(CC)C(=O)C1=C(C)N(Cc2ccc(C(C)(C)C)cc2)C(=O)C(CC(=O)NCc2cccc3ccccc23)C1 (stereo not given),inactive
23,CCOc1ccc(CCN2C(=S)N([C@@H](CC(C)C)CN3CCC[C@@H]3CN3C(=S)NC[C@@H]3Cc3ccc(O)cc3)C[C@@H]2CC(C)C)cc1,inactive
24,COc1cccc(CNc2nc(NCc3ccccc3OC)nc3ccsc23)c1,inactive

row,SMILES,Potency
1,O=C(Nc1ccc(C2CC2(Cl)Cl)cc1)c1cccc([N+](=O)[O-])c1 (stereo not given),inactive
2,Cc1nn(-c2ccccc2)c(C)c1/C=N/NC(=O)CSc1nc2ccccc2c(=O)n1-c1ccccc1,inactive
3,Brc1ccc2nc(-c3ccccc3)c(Cc3ccccc3)n2c1,inactive
4,CCCOc1ccc(F)cc1-c1cc(C(=O)Nc2ccc(F)c(Cl)c2)[nH]n1,inactive
5,Clc1ccc2c(c1)C1=C(C(c3ccncc3)O2)C(c2ccc(Br)cc2)n2ncnc2N1 (stereo not given),inactive
6,O=c1[nH]c(CCl)nc2cc(-c3ccc(Cl)cc3)sc12,inactive
7,Oc1c(CN2CCN(c3ccc(F)cc3)CC2)cc(Cl)c2cccnc12,inactive
8,CCCOc1ccccc1C1CC(=O)Nc2cc3c(cc21)OCO3 (stereo not given),inactive
9,Cc1cccc(NS(=O)(=O)c2ccc(-c3cnc(C4CC4)o3)cc2)c1,inactive
10,OCCCNc1nccc(-c2cc(Nc3cccc(Cl)c3)ncn2)n1,inactive
11,CN(C(=O)c1cccc(NC(=O)Cc2cccc([N+](=O)[O-])c2)c1)C1CCCCC1,inactive
12,Cc1ccc(-c2nc3ccc(Br)cn3c2Cc2ccccc2C(F)(F)F)cc1,inactive
13,COc1ccc(C)cc1S(=O)(=O)N1CCN(S(=O)(=O)c2cc(C(=O)O)ccc2C)CC1,inactive
14,CC(=O)c1cccc(-c2cnc3c(NC=O)cc(-c4ccc(N(C)C)cc4)cn23)c1,inactive
15,O=C(CCC(=O)N1CCN(S(=O)(=O)c2ccc(Cl)cc2)CC1)NCc1cccc(C(F)(F)F)c1,inactive
16,COc1cc(/C=C2\Oc3ccc(C#Cc4ccc(O)cc4)cc3C2=O)cc(OC)c1,inactive
17,COc1ccccc1CSc1ncc(-c2ccc([N+](=O)[O-])cc2)[nH]1,inactive
18,Cc1nc(/N=C(\N)NC(=O)NC2CCCCC2)nc2ccccc12,inactive
19,CC(=O)c1ccc(-c2cnc3c(NC=O)cc(-c4cccc(NS(C)(=O)=O)c4)cn23)cc1,inactive
20,Cc1oc2c(F)c(F)c(F)c(F)c2c1S(=O)(=O)Nc1cccc(C(F)(F)F)c1,inactive
21,COC(=O)COc1cccc2c(=O)n(CC(=O)NCc3ccccc3)ccc12,inactive
22,c1ccc(-c2cn3c(n2)CCc2ccc4cccnc4c2-3)cc1,inactive
